# Reference: PubChem BioAssay (EPA / NIEHS)
# Values joined by “and” are separate entries in the source; they are usually repeats but may differ in a detail not shown here. Equal entries are not always repeated. Results filed as inconclusive are left out. Where a structure was tested more than once in an assay, its records may differ in their call. Active and inactive are the calls of the source. The calls were made as follows, unless noted: active = hit-call score of the fitted dose curve at least 0.9, where 1 is the maximum; inconclusive = response in the unintended direction; inactive = score below 0.9.
# How the values were obtained:
# [1] = ATG_TCF_b_cat_CIS: Attagene CIS-FACTORIAL HepG2 Assay for human T-Cell-Factor with beta-catenin (TCF/b-cat) (AID 2282965; active = hit-call score of the fitted dose curve at least 0.9, where 1 is the maximum; inactive = score below 0.9); settings: HepG2 TCF/beta-catenin cis-reporter transcription, actives raise or lower the signal
# Method in brief: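 HepG2, transient MRTU transfection, cis-element-driven reporters (endogenous TFs). 24 h compound exposure. Readout: reporter mRNA by RT-PCR + 6-FAM primer extension, HpaI digest, capillary electrophoresis. Gain/loss fit vs DMSO baseline.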
# [2] = ATG_TAL_CIS: Attagene CIS-FACTORIAL HepG2 Assay for human TAL Basal Promoter (AID 2282966; active = hit-call score of the fitted dose curve at least 0.9, where 1 is the maximum; inactive = score below 0.9;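 also: background control endpoint measuring basal TAL promoter reporter mRNA not a specific factor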); settings: HepG2 Attagene cis-factorial TAL promoter reporter; actives raise or lower the signal
# Method in brief: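 Basal-promoter background-control endpoint from a multiplexed HepG2 reporter panel. Cells were exposed 24 h, then reporter mRNA was read by RT-PCR/CE fluorescence and fitted in both directions relative to DMSO.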
# [3] = ATG_TGFb_CIS: Attagene CIS-FACTORIAL HepG2 Assay for human Transforming Growth Factor (TGF) (AID 2282967; active = hit-call score of the fitted dose curve at least 0.9, where 1 is the maximum; inactive = score below 0.9); settings: HepG2 Attagene CIS TGFb reporter, mRNA transcription; actives raise or lower the signal
# Method in brief: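 Bidirectional fitting relative to DMSO gave the endpoint. Underlying data: reporter mRNA from HepG2 cells carrying transiently transfected cis-regulated reporter constructs, harvested 24 h after dosing and analyzed by RT-PCR and capillary electrophoresis.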
# [4] = ATG_VDRE_CIS: Attagene CIS-FACTORIAL HepG2 Assay for human Vitamin D Receptor Element (VDRE) (AID 2282968; active = hit-call score of the fitted dose curve at least 0.9, where 1 is the maximum; inactive = score below 0.9); settings: HepG2 VDRE cis-reporter transcription, actives raise or lower the signal
# Method in brief: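 Compounds were applied for 24 h to HepG2 cells transfected with promoter-regulated reporter units. Total RNA was reverse-transcribed, and reporter amplicons were fluorescently labelled and sized by capillary electrophoresis.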
# [5] = molecular target: Nuclear receptor subfamily 1 group I member 3 (Homo sapiens) (UniProt Q14994); experiment: ATG_CAR_TRANS: Attagene TRANS-FACTORIAL HepG2 Assay for human Constitutive Androstane Receptor (CAR) (AID 2282969); settings: HepG2 Attagene TRANS-FACTORIAL CAR reporter;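 also: activators raise reporter mRNA above DMSO so AC50 marks induction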
# Method in brief: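 Transiently transfected HepG2, multiplex TRANS reporters (CAR-Gal4 chimera driving GAL4-UAS reporter). 24 h dosing. Readout: reporter transcript by RT-PCR + capillary electrophoresis, fluorescence intensity; positive direction vs DMSO.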
# [6] = molecular target: Estrogen receptor (Homo sapiens) (UniProt P03372); experiment: ATG_ERa_TRANS: Attagene TRANS-FACTORIAL HepG2 Assay for human Estrogen Receptor alpha (ERa) (AID 2282970); settings: HepG2 Attagene TRANS ERa GAL4 reporter, mRNA
# Estrogen receptor (Homo sapiens), sequence (P03372 whole entry, looked up, the tested form may be a part): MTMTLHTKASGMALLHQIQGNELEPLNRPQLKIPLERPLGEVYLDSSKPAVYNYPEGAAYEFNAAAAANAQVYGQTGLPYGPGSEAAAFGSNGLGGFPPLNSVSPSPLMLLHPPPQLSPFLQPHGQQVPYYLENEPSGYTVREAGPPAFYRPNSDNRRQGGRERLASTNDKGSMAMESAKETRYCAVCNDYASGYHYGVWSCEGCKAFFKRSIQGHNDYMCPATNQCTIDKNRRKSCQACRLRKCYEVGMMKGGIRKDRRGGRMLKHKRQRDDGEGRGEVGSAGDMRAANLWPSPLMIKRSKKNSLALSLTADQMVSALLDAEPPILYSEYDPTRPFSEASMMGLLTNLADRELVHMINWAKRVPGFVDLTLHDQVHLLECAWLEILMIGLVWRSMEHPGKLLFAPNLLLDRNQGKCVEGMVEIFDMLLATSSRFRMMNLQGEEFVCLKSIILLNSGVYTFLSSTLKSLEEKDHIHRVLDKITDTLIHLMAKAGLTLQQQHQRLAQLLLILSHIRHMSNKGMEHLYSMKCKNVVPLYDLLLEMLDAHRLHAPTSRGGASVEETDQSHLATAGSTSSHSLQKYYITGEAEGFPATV
# Method in brief: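 Gal4-fusion ERa transactivation, measured as reporter transcript level in transiently transfected HepG2 cells. Exposure 24 h; RT-PCR plus capillary electrophoresis with fluorescence detection.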
# [7] = molecular target: Steroid hormone receptor ERR1 (Homo sapiens) (UniProt P11474); experiment: ATG_ERRa_TRANS: Attagene TRANS-FACTORIAL HepG2 Assay for human Estrogen-Related Receptor alpha (ERRa) (AID 2282971); settings: HepG2 Attagene TRANS reporter, ERRa transactivation
# Steroid hormone receptor ERR1 (Homo sapiens), sequence (P11474 whole entry, looked up, the tested form may be a part): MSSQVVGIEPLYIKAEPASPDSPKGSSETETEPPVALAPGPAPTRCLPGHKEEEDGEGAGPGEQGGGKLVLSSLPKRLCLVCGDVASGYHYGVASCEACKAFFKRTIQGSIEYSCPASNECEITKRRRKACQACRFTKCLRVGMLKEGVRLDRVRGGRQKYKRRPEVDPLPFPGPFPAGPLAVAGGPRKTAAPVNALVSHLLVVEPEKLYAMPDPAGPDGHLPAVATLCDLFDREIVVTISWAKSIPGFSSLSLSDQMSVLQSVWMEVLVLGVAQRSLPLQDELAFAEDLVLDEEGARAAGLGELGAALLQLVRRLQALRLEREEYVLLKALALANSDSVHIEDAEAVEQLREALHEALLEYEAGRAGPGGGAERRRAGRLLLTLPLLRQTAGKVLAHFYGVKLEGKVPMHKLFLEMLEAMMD
# Method in brief: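 HepG2 cells transiently transfected with GAL4-UAS reporter units and chimeric NR-Gal4 constructs; after 24 hour compound incubation, reporter mRNA quantified by RT-PCR, fluorescent labelling and capillary electrophoresis, gain of signal versus DMSO.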
# [8] = molecular target: X-box-binding protein 1 (Homo sapiens) (UniProt P17861); experiment: ATG_Xbp1_CIS: Attagene CIS-FACTORIAL HepG2 Assay for human X-box Binding Protein 1 (XBP1) (AID 2282972; active = hit-call score of the fitted dose curve at least 0.9, where 1 is the maximum; inactive = score below 0.9); settings: HepG2 XBP1 cis-element reporter, Attagene multiplex; actives raise or lower the signal
# X-box-binding protein 1 (Homo sapiens), sequence (P17861 whole entry, looked up): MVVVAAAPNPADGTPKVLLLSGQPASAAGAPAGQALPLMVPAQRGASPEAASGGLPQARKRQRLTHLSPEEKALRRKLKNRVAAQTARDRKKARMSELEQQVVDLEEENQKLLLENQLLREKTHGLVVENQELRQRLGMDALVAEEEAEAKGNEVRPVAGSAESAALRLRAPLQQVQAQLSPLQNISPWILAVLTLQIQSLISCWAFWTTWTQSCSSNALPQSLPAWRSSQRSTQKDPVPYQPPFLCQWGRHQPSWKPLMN
# Method in brief: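 Human hepatoma HepG2, cis-element reporter system, 24 h treatment; mRNA quantified by RT-PCR/CE fluorescence; fit relative to DMSO.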
# [9] = ATG_M_19_TRANS: Attagene TRANS-FACTORIAL HepG2 Assay for M19 Transcription Factor (Internal Marker) (AID 2282974); settings: HepG2 Attagene TRANS-FACTORIAL M19 internal marker reporter
# Method in brief: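 Using RT-PCR and capillary electrophoresis, reporter mRNA from transiently transfected human HepG2 cells was quantified following 24 h exposure; activity was fitted in the positive direction against DMSO.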
# [10] = ATG_GAL4_TRANS: Attagene TRANS-FACTORIAL HepG2 Assay for GAL4 (Internal Marker) (AID 2282976); settings: HepG2 Attagene TRANS GAL4 internal marker reporter
# Method in brief: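 Background-control readout: GAL4-UAS reporter transcript in transiently transfected HepG2 cells after 24 h compound exposure. Measured by RT-PCR, 6-FAM primer extension, HpaI digest and capillary electrophoresis; gain-of-signal fit versus DMSO.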
# [11] = molecular target: Estrogen-related receptor gamma (Homo sapiens) (UniProt P62508); experiment: ATG_ERRg_TRANS: Attagene TRANS-FACTORIAL HepG2 Assay for human Estrogen-Related Receptor gamma (ERRg) (AID 2282977); settings: HepG2 Attagene TRANS reporter, ERRg transactivation;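 also: hits increase reporter signal over DMSO so potencies reflect activators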
# Method in brief: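 Induction of reporter transcripts through a chimeric NR-Gal4 protein is quantified in transfected human HepG2 liver cells after 24 h chemical exposure, using RT-PCR with capillary electrophoresis detection and DMSO as baseline.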
# [12] = molecular target: Oxysterols receptor LXR-alpha (Homo sapiens) (UniProt Q13133); experiment: ATG_LXRa_TRANS: Attagene TRANS-FACTORIAL HepG2 Assay for human Liver X Receptor alpha (LXRa) (AID 2282980); settings: HepG2 Attagene TRANS reporter, LXRa transactivation
# Oxysterols receptor LXR-alpha (Homo sapiens), sequence (Q13133 whole entry, looked up, the tested form may be a part): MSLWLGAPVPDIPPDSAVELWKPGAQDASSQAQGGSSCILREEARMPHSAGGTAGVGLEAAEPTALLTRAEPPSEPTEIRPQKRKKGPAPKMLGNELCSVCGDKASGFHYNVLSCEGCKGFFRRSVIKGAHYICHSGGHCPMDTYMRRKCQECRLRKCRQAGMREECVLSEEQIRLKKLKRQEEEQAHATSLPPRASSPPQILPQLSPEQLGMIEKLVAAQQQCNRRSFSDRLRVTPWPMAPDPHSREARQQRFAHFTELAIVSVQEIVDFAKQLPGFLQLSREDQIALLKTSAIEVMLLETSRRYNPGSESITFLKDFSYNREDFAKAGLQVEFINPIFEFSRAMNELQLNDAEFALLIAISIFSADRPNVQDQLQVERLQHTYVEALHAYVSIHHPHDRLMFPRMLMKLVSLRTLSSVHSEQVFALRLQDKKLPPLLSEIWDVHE
# Method in brief: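 HepG2 cells transiently transfected with GAL4-UAS reporter units for chimeric NR-Gal4 proteins, exposed to chemicals for 24 h. Reporter mRNA quantified by RT-PCR and capillary electrophoresis; gain of signal fitted relative to DMSO.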
# [13] = molecular target: Oxysterols receptor LXR-beta (Homo sapiens) (UniProt P55055); experiment: ATG_LXRb_TRANS: Attagene TRANS-FACTORIAL HepG2 Assay for human Liver X Receptor beta (LXRb) (AID 2282981); settings: HepG2 Attagene TRANS GAL4-LXRb reporter, mRNA
# Oxysterols receptor LXR-beta (Homo sapiens), sequence (P55055 whole entry, looked up, the tested form may be a part): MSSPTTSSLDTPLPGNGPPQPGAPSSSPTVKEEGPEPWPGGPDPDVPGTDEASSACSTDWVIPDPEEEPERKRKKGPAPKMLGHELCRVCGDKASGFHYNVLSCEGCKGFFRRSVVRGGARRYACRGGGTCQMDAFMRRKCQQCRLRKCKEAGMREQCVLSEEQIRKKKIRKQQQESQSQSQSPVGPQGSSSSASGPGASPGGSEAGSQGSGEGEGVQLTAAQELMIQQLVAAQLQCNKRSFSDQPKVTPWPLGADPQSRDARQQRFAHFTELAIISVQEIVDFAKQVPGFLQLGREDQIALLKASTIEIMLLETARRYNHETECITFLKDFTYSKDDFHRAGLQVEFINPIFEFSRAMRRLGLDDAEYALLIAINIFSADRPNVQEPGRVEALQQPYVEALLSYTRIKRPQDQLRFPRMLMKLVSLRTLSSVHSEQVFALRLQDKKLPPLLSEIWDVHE
# Method in brief: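 Multiplexed reporter assay, HepG2, 24 h dosing. Fluorescence of labelled RT-PCR products after capillary electrophoresis gives transcript level; positive fitting direction relative to DMSO.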
# [14] = molecular target: Hepatocyte nuclear factor 4-alpha (Homo sapiens) (UniProt P41235); experiment: ATG_HNF4a_TRANS: Attagene TRANS-FACTORIAL HepG2 Assay for human Hepatocyte Nuclear Factor 4 alpha (HNF4a) (AID 2282982); settings: HepG2 HNF4a transactivation reporter, mRNA readout
# Hepatocyte nuclear factor 4-alpha (Homo sapiens), sequence (P41235 whole entry, looked up, the tested form may be a part): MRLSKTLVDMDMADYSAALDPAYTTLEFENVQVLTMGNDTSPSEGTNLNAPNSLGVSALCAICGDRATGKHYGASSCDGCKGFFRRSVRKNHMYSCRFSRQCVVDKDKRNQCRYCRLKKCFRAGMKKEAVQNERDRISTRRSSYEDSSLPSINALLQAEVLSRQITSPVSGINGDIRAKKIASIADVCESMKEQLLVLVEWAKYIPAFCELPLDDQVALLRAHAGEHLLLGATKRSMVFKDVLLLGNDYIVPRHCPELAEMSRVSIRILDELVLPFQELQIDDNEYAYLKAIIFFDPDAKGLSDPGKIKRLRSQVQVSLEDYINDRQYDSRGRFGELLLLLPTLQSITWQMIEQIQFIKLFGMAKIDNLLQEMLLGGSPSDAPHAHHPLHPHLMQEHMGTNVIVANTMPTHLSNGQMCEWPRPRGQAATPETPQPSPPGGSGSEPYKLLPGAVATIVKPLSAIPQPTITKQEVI
# Method in brief: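 Endpoint reflects transcriptional activation of a GAL4-UAS reporter by an HNF4a-GAL4 chimera in transfected HepG2 cells, 24 h post-dosing. Fluorescence from RT-PCR products separated by capillary electrophoresis; DMSO baseline.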
# [15] = ATG_M_32_TRANS: Attagene TRANS-FACTORIAL HepG2 Assay for M32 Transcription Factor (Internal Marker) (AID 2282984); settings: HepG2 Attagene TRANS M32 internal marker reporter
# Method in brief: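 Internal-marker readout from a multiplexed transcription reporter panel. HepG2 cells were transfected with GAL4-UAS reporter units, treated 24 hours, and reporter transcript levels determined by fluorescence after RT-PCR and capillary separation.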
# [16] = molecular target: Nuclear receptor subfamily 4 group A member 2 (Homo sapiens) (UniProt P43354); experiment: ATG_NURR1_TRANS: Attagene TRANS-FACTORIAL HepG2 Assay for human Nuclear Receptor Related Protein 1 (NURR1) (AID 2282985); settings: HepG2 Attagene TRANS reporter, mRNA readout
# Nuclear receptor subfamily 4 group A member 2 (Homo sapiens), sequence (P43354 whole entry, looked up): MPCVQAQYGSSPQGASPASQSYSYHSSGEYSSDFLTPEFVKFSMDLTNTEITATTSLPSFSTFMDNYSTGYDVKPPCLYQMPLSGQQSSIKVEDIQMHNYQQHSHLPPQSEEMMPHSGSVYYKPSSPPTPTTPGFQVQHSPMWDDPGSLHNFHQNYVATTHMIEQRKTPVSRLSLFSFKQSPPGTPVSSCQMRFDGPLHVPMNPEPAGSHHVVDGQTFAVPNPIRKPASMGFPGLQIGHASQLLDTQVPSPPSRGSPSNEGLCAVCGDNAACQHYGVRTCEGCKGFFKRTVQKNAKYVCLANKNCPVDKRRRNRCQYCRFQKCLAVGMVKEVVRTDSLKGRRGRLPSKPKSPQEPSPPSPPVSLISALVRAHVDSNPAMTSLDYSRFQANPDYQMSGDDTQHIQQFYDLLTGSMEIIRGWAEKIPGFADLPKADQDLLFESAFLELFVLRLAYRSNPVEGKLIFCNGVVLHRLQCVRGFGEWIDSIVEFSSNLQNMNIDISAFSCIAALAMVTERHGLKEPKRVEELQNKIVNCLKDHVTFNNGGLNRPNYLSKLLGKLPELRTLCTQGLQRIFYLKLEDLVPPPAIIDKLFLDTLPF
# Method in brief: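 Endpoint: reporter mRNA increase relative to DMSO. HepG2 cells transfected with reporter units, treated 24 h; RNA processed by RT-PCR, labelling, HpaI digestion and capillary electrophoresis.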
# [17] = molecular target: Transcriptional activator Myb (Homo sapiens) (UniProt P10242); experiment: ATG_Myb_CIS: Attagene CIS-FACTORIAL HepG2 Assay for human Myeloblastosis (Myb) Proto-Oncogene Transcription Factor (AID 2282986; active = hit-call score of the fitted dose curve at least 0.9, where 1 is the maximum; inactive = score below 0.9); settings: HepG2 Attagene CIS-FACTORIAL Myb reporter transcription; actives raise or lower the signal
# Transcriptional activator Myb (Homo sapiens), sequence (P10242 whole entry, looked up): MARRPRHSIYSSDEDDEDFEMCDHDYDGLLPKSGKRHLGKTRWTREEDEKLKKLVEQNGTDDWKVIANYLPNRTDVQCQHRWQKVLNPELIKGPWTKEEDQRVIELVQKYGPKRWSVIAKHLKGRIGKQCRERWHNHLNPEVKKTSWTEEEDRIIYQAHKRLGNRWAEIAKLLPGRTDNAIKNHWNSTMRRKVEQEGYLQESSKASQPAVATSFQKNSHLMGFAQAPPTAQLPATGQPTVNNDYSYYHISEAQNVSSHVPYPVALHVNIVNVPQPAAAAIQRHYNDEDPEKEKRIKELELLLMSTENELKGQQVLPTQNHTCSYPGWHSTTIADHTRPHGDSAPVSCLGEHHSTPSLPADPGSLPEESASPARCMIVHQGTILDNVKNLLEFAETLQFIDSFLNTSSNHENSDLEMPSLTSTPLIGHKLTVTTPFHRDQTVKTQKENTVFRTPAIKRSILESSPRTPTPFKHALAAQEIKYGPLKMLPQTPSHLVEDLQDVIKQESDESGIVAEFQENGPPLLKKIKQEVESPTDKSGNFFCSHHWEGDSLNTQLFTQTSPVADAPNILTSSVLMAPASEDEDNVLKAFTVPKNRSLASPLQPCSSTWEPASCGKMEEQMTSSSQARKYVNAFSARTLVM
# Method in brief: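 In this HepG2 transient-transfection format, cis-regulated reporter mRNA is quantified 24 h post-dosing by RT-PCR with capillary electrophoresis, fitted bidirectionally to DMSO baseline.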
# [18] = molecular target: Glucocorticoid receptor (Homo sapiens) (UniProt P04150); experiment: ATG_GR_TRANS: Attagene TRANS-FACTORIAL HepG2 Assay for human Glucocorticoid Receptor (GR) (AID 2282978); settings: HepG2 Attagene TRANS GR reporter, mRNA transcription;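 also: activators score as hits since higher reporter transcript over DMSO is fitted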
# Glucocorticoid receptor (Homo sapiens), sequence (P04150 whole entry, looked up, the tested form may be a part): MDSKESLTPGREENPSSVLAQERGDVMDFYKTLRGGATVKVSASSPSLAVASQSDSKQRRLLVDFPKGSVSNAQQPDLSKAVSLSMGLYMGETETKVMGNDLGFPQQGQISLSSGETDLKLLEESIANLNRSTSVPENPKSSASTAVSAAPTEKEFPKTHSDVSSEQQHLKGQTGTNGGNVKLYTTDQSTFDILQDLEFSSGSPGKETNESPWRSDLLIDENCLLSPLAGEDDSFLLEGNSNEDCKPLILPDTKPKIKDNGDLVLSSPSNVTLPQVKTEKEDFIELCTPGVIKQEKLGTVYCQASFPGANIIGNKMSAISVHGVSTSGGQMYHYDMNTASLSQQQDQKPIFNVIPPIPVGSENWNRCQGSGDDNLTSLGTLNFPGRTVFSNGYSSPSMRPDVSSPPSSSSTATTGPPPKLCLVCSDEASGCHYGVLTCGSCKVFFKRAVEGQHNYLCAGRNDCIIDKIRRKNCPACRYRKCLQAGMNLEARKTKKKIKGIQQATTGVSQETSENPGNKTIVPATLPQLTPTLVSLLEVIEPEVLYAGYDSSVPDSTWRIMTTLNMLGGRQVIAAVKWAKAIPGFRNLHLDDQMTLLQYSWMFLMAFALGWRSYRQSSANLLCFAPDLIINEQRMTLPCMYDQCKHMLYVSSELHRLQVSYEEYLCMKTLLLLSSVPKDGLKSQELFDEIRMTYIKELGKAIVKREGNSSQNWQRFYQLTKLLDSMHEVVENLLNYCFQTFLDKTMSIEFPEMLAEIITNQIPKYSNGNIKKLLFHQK
# Method in brief: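 Exogenous NR-GAL4 fusion activity was assessed through induced GAL4-UAS reporter transcripts in transfected human HepG2 cells, quantified after 24 h by RT-PCR and fluorescent capillary electrophoresis with DMSO as baseline.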
# [19] = molecular target: Bile acid receptor (Homo sapiens) (UniProt Q96RI1); experiment: ATG_FXR_TRANS: Attagene TRANS-FACTORIAL HepG2 Assay for Farnesoid X Receptor (FXR) (AID 2282979); settings: HepG2 Attagene TRANS FXR-GAL4 reporter transcription;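 also: hits raise reporter mRNA above DMSO so AC50 marks FXR activation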
# Method in brief: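 HepG2 cells were transiently transfected with GAL4-UAS reporters driven by chimeric NR-Gal4 proteins and dosed for 24 h. Reporter mRNA was quantified by RT-PCR, fluorescent labelling, HpaI digestion and capillary electrophoresis, with gain of signal scored versus DMSO.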
# [20] = ATG_M_06_TRANS: Attagene TRANS-FACTORIAL HepG2 Assay for M06 Transcription Factor (Internal Marker) (AID 2282983); settings: HepG2 Attagene TRANS M06 internal marker reporter
# Method in brief: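 mRNA levels of a reporter transcript, quantified as FAM fluorescence on capillary electrophoresis, served as readout. HepG2 cells expressing exogenous GAL4-chimera reporter constructs were exposed for 24 h. Gain of signal over DMSO was evaluated.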
smiles,measurement,setting,value
CCCCOCCOCCOCCO,outcome,[1],inactive
same,outcome,[2],inactive
same,outcome,[3],inactive
same,outcome,[4],inactive
same,outcome,[5],inactive
same,outcome,[6],inactive
same,outcome,[7],inactive
same,outcome,[8],inactive
same,outcome,[9],inactive
same,outcome,[10],inactive
same,outcome,[11],inactive
same,outcome,[12],inactive
same,outcome,[13],inactive
same,outcome,[14],inactive
same,outcome,[15],inactive
same,outcome,[16],inactive
same,outcome,[17],inactive
CC(C)COC(=O)c1ccccc1O,outcome,[1],inactive
same,outcome,[2],inactive
same,outcome,[3],inactive
same,outcome,[4],inactive
same,outcome,[5],inactive
same,outcome,[6],inactive
same,outcome,[8],inactive
same,outcome,[9],inactive
same,outcome,[10],inactive
same,outcome,[18],inactive
same,outcome,[12],inactive
same,outcome,[15],inactive
same,outcome,[16],inactive
same,outcome,[17],inactive
CN(C)CCC=C1c2ccccc2CCc2ccccc21,AC50,[1],22.1 µM (active)
same,outcome,[2],inactive
same,outcome,[3],inactive
same,AC50,[4],23.7 µM (active)
same,outcome,[5],inactive
same,outcome,[6],inactive
same,AC50,[8],40 µM (active)
same,outcome,[9],inactive
same,outcome,[18],inactive
same,outcome,[19],inactive
same,outcome,[12],inactive
same,outcome,[17],inactive
COc1ccc(N)c(C)c1,AC50,[1],169 µM (active)
same,outcome,[2],inactive
same,outcome,[3],inactive
same,AC50,[4],100 µM (active)
same,outcome,[5],inactive
same,AC50,[6],56.5 µM (active)
same,outcome,[8],inactive
same,outcome,[19],inactive
same,outcome,[12],inactive
same,outcome,[13],inactive
same,outcome,[14],inactive
same,outcome,[16],inactive
same,outcome,[17],inactive
CC(=O)c1ccc(O)cc1,outcome,[1],inactive
same,outcome,[2],inactive
same,outcome,[3],inactive
same,outcome,[4],inactive
same,outcome,[5],inactive
same,outcome,[6],inactive
same,outcome,[8],inactive
same,outcome,[10],inactive
same,outcome,[18],inactive
same,outcome,[19],inactive
same,outcome,[12],inactive
same,outcome,[14],inactive
same,outcome,[20],inactive
same,outcome,[15],inactive
same,outcome,[17],inactive
CCC=C(C)C=O,outcome,[1],inactive
same,outcome,[2],inactive
same,AC50,[3],0.643 µM (active)
same,outcome,[4],inactive
same,outcome,[5],inactive
same,AC50,[6],15.3 µM (active)
same,outcome,[7],inactive
same,outcome,[8],inactive
same,outcome,[9],inactive
same,outcome,[10],inactive
same,outcome,[18],inactive
same,outcome,[19],inactive
same,outcome,[13],inactive
same,outcome,[14],inactive
same,outcome,[20],inactive
same,outcome,[15],inactive
same,outcome,[16],inactive
same,outcome,[17],inactive
C[C@]12CC[C@@H]3c4ccc(O)cc4CC[C@H]3[C@@H]1CC[C@@H]2O,outcome,[1],inactive
same,outcome,[2],inactive
same,outcome,[3],inactive
same,AC50,[4],8.99 µM (active) and 4.21 µM (active)
same,outcome,[4],inactive
same,outcome,[5],inactive
same,outcome,[7],inactive
same,outcome,[8],inactive
same,outcome,[9],inactive
same,outcome,[10],inactive
same,outcome,[11],inactive
same,outcome,[18],inactive
same,outcome,[12],inactive
same,outcome,[13],inactive
same,outcome,[14],inactive
same,outcome,[15],inactive
same,outcome,[16],inactive
same,outcome,[17],inactive
CC12CCC(C1)C(C)(C)C2O (stereo not drawn),outcome,[1],inactive
same,outcome,[2],inactive
same,outcome,[3],inactive
same,outcome,[4],inactive
same,outcome,[5],inactive
same,outcome,[6],inactive
same,outcome,[8],inactive
same,outcome,[10],inactive
same,outcome,[19],inactive
same,outcome,[13],inactive
same,outcome,[14],inactive
same,outcome,[20],inactive
same,outcome,[16],inactive
same,outcome,[17],inactive
CCCCCCCCSCc1cc(C)c(O)c(CSCCCCCCCC)c1,outcome,[1],inactive
same,outcome,[2],inactive
same,outcome,[3],inactive
same,outcome,[4],inactive
same,outcome,[5],inactive
same,outcome,[6],inactive
same,outcome,[8],inactive
same,outcome,[19],inactive
same,outcome,[13],inactive
same,outcome,[14],inactive
same,outcome,[16],inactive
same,outcome,[17],inactive
